Results filed as inconclusive are left out. Where a call stands in place of a potency, no number is given. Calls of active or inactive are those of the source. Calls follow the shape of the dose curve; as a rule, active = well fitted inhibition curve with a large enough effect; inconclusive = small, poorly fitted or top-dose-only effect; inactive = flat fitted curve, though single readings scatter.
Potency is read from the fitted curve at half-maximal effect.

This test can be described thus: CHOP2 Reporter Counterscreen Assay for Inhibitors of Ubiquitin-specific Protease USP2a.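 Also: activated enterokinase alone at 50 pM in a cell-free format rather than USP2a or CHOP2; nearly all actives have a fitted effect of over 55% in size.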 Conditions: purified enterokinase, fluorogenic substrate, 485/531 nm; series mostly up to 38.3 µM. The procedure, abridged: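 Fluorescence (485/531 nm) read 10 min after adding 25nM reporter substrate to 50 pM activated EK preincubated 30 min RT with compound; Tris pH 8.0/CaCl2/CHAPS buffer. Data normalized to buffer-alone inhibition; concentration-response curves fitted.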
In the case of `O=C(CSc1nccc(=O)[nH]1)N1N=C2/C(=C/c3ccco3)CCCC2C1c1ccco1` (stereo not given), the Potency was 8.91 µM (active). The same measure for `COc1ccc(Cl)cc1S(=O)(=O)Nc1cccc(C(=O)O)c1`: “inactive”. On to `CCCCn1c(SCC(=O)N2CCC(C)CC2)nc2cc(S(N)(=O)=O)ccc21`, for which the Potency result is “inactive”. The same measure for `Cc1ccc(C)n1-c1cc(S(=O)(=O)N2CCOCC2)ccc1N1CCCC1`: “inactive”; for `O=C(O)C(Cc1ccccc1)N1C(=O)/C(=C/C=C/c2ccco2)SC1=S` (stereo not given): 2.51 µM (active). In the case of `O=C(CSc1nc2ccccc2c(=O)n1CC1CCCO1)NCc1ccccc1` (stereo not given) it was “inactive”; in that of `CC(C)N(C(=O)c1sc2cc([N+](=O)[O-])ccc2c1Cl)C(C)C`, “inactive”; in that of `Cc1ccc(-c2nc(N/N=C/c3ccncc3)c3ccccc3n2)cc1`, “inactive”. In the case of `CN(C)C=Nc1ncc2c3ccccc3n(CCN(C)C)c2c1C#N` it was “inactive”.

`COc1cc(C(O)P(=O)(OC(C)C)c2ccc(N(C)C)cc2)cc(OC)c1OC` (stereo not given): the Potency entry is “inactive”.

Regarding `CSC1=NCCN1C(=O)Cc1ccc(F)cc1`, the Potency entry was “inactive”. In the case of `O=C(NCCOC(=O)c1ccccc1C(=O)OCCNC(=O)c1cccnc1)c1cccnc1` it was “inactive”; in that of `COC(=O)C1CCN(C(=O)c2cc(-c3ccco3)nc3ccccc23)CC1`, 3.98 µM (active). The same measure for `CC(C)(C)C(=O)Nc1c2c(nc3c1CCC3)CCCC2`: “inactive”; for `Cc1ccc(C(=O)C(=S)N2CCOCC2)cc1`: “inactive”; for `N#CC(c1ccccc1)c1ccc(C(=O)c2ccc(F)cc2)cc1` (stereo not given): “inactive”. With `Cc1cccc(NCc2nc(-c3ccccc3)no2)c1`, the Potency entry is “inactive”. The same measure for `CC1CCCCC1NC(=O)CSCC(=O)O` (stereo not given): “inactive”; for `COc1ccc(S(=O)(=O)N2CCCCC2)cc1NC(=O)Cc1c[nH]c2ccccc12`: “inactive”; for `O=C(N/N=C/C=C/c1ccccc1)c1ccncc1`: “inactive”. The same measure for `Cc1ccccc1N=C1NC(=O)CS1`: “inactive”; for `O=C(NCCc1ccccc1)c1ccc2nc(-c3ccco3)c(-c3ccco3)nc2c1`: 5.01 µM (active); for `CC1CCN(c2ccc3c(c2)S(=O)(=O)c2cccc(C(=O)NC4CC4)c2C3=O)CC1`: “inactive”. In the case of `N#CCc1ccc(NC(=O)/C=C/c2ccc([N+](=O)[O-])o2)cc1` it was 10 µM (active).

As for `Cn1ccc(=Nc2ccc(NC(=O)c3ccc(N=c4ccn(C)c5ccc([N+](=O)[O-])cc45)cc3)cc2)cc1`, the Potency result is “inactive”.

With `C=CC[C@H](CC(=O)N[C@H](CO)Cc1ccccc1)C(=O)N[C@H](COC(=O)[C@@H](CC=C)CC(=O)OC(C)(C)C)Cc1c[nH]c2ccccc12`, the Potency result is “inactive”. For the molecule `Cc1ccc(/C=C/S(=O)(=O)N2CCC(C(=O)O)CC2)cc1`, the Potency entry was “inactive”. The same measure for `Cc1ccc(C(C(=O)NC2CCCC2)N2CCc3ccccc32)cc1` (stereo not given): “inactive”; for `COc1ccccc1C(=O)N1CCN=C1SC`: “inactive”. The same measure for `CC(C)c1ccc(Nc2nnc(SCC(=O)c3nnc(-c4ccccc4)o3)s2)cc1`: 5.01 µM (active); for `O=S(=O)(Nc1cccc(-c2cn3c(n2)SCC3)c1)c1ccc(F)cc1F`: “inactive”; for `CCOC(=O)N1CCN(C(=O)CN(c2cccc(C)c2)S(=O)(=O)c2ccccc2)CC1`: “inactive”. As to `O=C(Cn1cnc2sc(-c3ccccc3)cc2c1=O)NCc1ccco1`, the Potency is 10 µM (active). The same measure for `CC(=O)Nc1ccc(NC(=O)[C@@H](NC(=O)c2cccc(C)c2)C(C)C)cc1`: “inactive”. The same measure for `O=C(N/N=C1\CC(c2ccccc2)Oc2ccccc21)c1ccc(O)cc1` (stereo not given): “inactive”; for `O=C(Nc1nnc(SCCC2OCCO2)s1)C1CC(=O)N(c2ccc(F)cc2)C1` (stereo not given): 11.2 µM (active); for `FC(F)(F)c1cnc2c(c1)Nc1ccccc1S2`: “inactive”.

With `C=CC[C@H](CC(=O)N(CCO)Cc1ccccc1)C(=O)N[C@H](C)COC(=O)[C@@H](CC=C)CC(=O)OC(C)(C)C`, the Potency result is “inactive”.

As for `NC(=O)CC(NC(=O)Cc1ccc(Br)cc1)c1ccc(N2CCC(Cc3ccccc3)CC2)c([N+](=O)[O-])c1` (stereo not given), the Potency result was “inactive”. The same measure for `Nc1cc(=O)[nH]c(SCc2cccc(Cl)c2)n1`: “inactive”.

Values taken from PubChem BioAssay AID493169 (National Center for Advancing Translational Sciences (NCATS), 2011).
